Our source for the Potency and max activation values is PubChem BioAssay (Tox21).

Values joined by “and” are separate entries in the source; they are usually repeats but may differ in a detail not shown here. Equal values may be shown once. A number with no mark means an inactive call. Inconclusive results are not listed. Active and inactive are the calls of the source. Unless noted, the call rests on the fitted dose curve; in most records, active means well fitted curve in the direction sought with a large enough effect in the repeat runs; inconclusive means weak or mixed curves; inactive means no such curve, though single readings can be large; an effect the other way counts as inactive or inconclusive.

Test [1] is described as follows: Caspase-3/7 induction in CHO-K1 cells by small molecules, qHTS assay (AID 1346980). Further: on the % scale 0 is the no-effect control and ±100 the full control effect; nearly all actives have a fitted effect of over 15% in size. In a few lines:
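Wild-type CHO-K1 cells exposed to compounds for 17hr at 37 C, 5% CO2. Caspase-3/7 activity then measured by Caspase-Glo 3/7 luminescence after 30min at room temperature.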
(In general: qHTS replaces the single test concentration by a dilution series.)

Test [2] can be described thus: Caspase-3/7 induction in HepG2 cells by small molecules, qHTS cell viability counter screen (AID 1346981). Further: nearly all actives have a fitted effect of over 30% in size. Further: potency means the concentration at half of the fitted maximal effect. In a few lines: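 Cell viability is measured as a cytotoxicity counter screen alongside the Caspase-Glo 3/7 readout in identical wells. Wild-type HepG2 cells are treated with test compounds for 16 hr at 37 C before CellTiter-Fluor addition and a 1-hr incubation.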

Test [3] addresses Nuclear receptor subfamily 1 group I member 2 (Homo sapiens) (UniProt O75469). The experiment in a line: Human pregnane X receptor (PXR) small molecule agonists, qHTS assay (AID 1346982). Further: nearly all actives have a fitted effect of over 35% in size. Further: potency means the concentration at half of the fitted maximal effect. On activation: on the % scale 0 is the no-effect control and ±100 the full control effect. In a few lines: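 Cells: HepG2 stably carrying PXR-Luc. Medium held 5% charcoal-stripped FBS. Compounds in DMSO added after 5 hr plating, incubated 24 hr, then luminescence quantified with ONE-Glo.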

For test [4], the target named is Acetylcholinesterase (Homo sapiens) (UniProt P22303). As to the kind of experiment: Acetylcholinesterase (AChE) small molecule antagonists: colormetric cell-based qHTS assay (AID 1347395; calls by dose curve; further: nearly all actives have a fitted effect of over 30% in size; further: potency means the concentration at half of the fitted maximal effect). In a few lines:
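In this cell-based qHTS, attached SH-SY5Y cells were treated with test chemicals for 30 min, after which acetylthiocholine hydrolysis was followed by DTNB colour development over 90 min at 37 C.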

Test [5] has the same target. As to the kind of experiment: Acetylcholinesterase (AChE) small molecule antagonists: enzyme-based qHTS assay (AID 1347397; calls by dose curve; further: nearly all actives have a fitted effect of over 55% in size; further: potency means the concentration at half of the fitted maximal effect). The note with it: Potency: AChE enzyme activity inhibition. In a few lines: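 Colorimetric DTNB read-out of thiocholine released from acetylthiocholine by recombinant human AChE (50 mU/mL as dispensed). Compounds were preincubated 30 min at RT before substrate/DTNB addition, with a 10 min RT reaction.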

Test [6] shares this target. As to the kind of experiment: Acetylcholinesterase (AChE) small molecule antagonists: fluorescence cell-based qHTS assay (AID 1347398; calls by dose curve; further: nearly all actives have a fitted effect of over 50% in size; further: potency means the concentration at half of the fitted maximal effect). The note with it: Potency: AChE activity. In a few lines: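 SH-SY5Y, 2,000 cells/well, attached overnight; cmpd 30 min 37 C; acetylthiocholine/Thiolite Green cocktail 40 min RT; fluorescence Ex/Em 490/520 nm.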
The target is the same in test [7]. The experiment in a line: Acetylcholinesterase (AChE) small molecule antagonists: enzyme-based qHTS assay with human liver microsomes (AID 1347399; calls by dose curve; further: nearly all actives have a fitted effect of over 60% in size; further: potency means the concentration at half of the fitted maximal effect). The note with it: Potency: qHTS inhibition. In a few lines:
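Recombinant human AChE (50 mU/mL in the enzyme mix) and human liver microsomes (0.25 mg/mL final) were preincubated with compound and NADPH (0.25 mg/mL final) for 30 min at 37 C. Acetylthiocholine/DTNB was then added; thiocholine was read colorimetrically after 10 min at room temperature.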

Test [8] addresses Cytochrome P450 2D6 (Homo sapiens) (UniProt P10635). As to the kind of experiment: Cytochrome P450 Family 2 Subfamily D Member 6 (CYP2D6) small molecule antagonists: luciferase reporter qHTS assay (AID 1671196). Further: nearly all actives have a fitted effect of over 50% in size. Further: potency means the concentration at half of the fitted maximal effect. In a few lines:
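Enzyme and proluciferin substrate were first combined with test chemical for 10 min at room temperature. Adding NADPH regeneration solution started a 1 h reaction, stopped with luciferin detection reagent and read by luminescence 20 min later.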
For orientation: In a reporter assay the amount or activity of a reporter protein is the signal.

For test [9], the target named is Cytochrome P450 2C19 (Homo sapiens) (UniProt P33261). As to the kind of experiment: Cytochrome P450 Family 2 Subfamily C Member 19 (CYP2C19) small molecule antagonists: luciferase reporter qHTS assay (AID 1671197). Further: nearly all actives have a fitted effect of over 65% in size. Further: potency means the concentration at half of the fitted maximal effect. In a few lines: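 First, compounds are pinned into enzyme-substrate mix and held 10 min at room temperature. Second, NADPH regeneration solution is added and plates incubate 1 h at 37C. Third, detection reagent is added and luminescence read after 20 min.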

Test [10] addresses Cytochrome P450 2C9 (Homo sapiens) (UniProt P11712). The experiment in a line: Cytochrome P450 Family 2 Subfamily C Member 9 (CYP2C9) small molecule antagonists: luciferase reporter qHTS assay (AID 1671198). Further: nearly all actives have a fitted effect of over 50% in size. Further: potency means the concentration at half of the fitted maximal effect. In a few lines:
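P450-Glo proluciferin substrate with CYP2C9 enzyme; 10 min RT preincubation, then NADPH regeneration 1 h at 37C; luciferin detection reagent 20 min RT, luminescence in relative luminescence units.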

Test [11] addresses Cytochrome P450 3A4 (Homo sapiens) (UniProt P08684). As to the kind of experiment: Cytochrome P450 Family 3 Subfamily A Member 4 (CYP3A4) small molecule antagonists: luciferase reporter qHTS assay (AID 1671201). Further: nearly all actives have a fitted effect of over 50% in size. Further: potency means the concentration at half of the fitted maximal effect. In a few lines: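 Room-temperature assay throughout: 10 min compound–enzyme/substrate preincubation, 1 h reaction after NADPH regeneration solution, 20 min detection. Luciferin formed from proluciferin substrate is quantified by luminescence.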

The target of test [12] is Cytochrome P450 1A2 (Homo sapiens) (UniProt P05177). As to the kind of experiment: Cytochrome P450 Family 1 Subfamily A Member 2 (CYP1A2) small molecule antagonists: luciferase reporter qHTS assay (AID 1671199). In a few lines:
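Compounds were incubated with CYP1A2 and a luminogenic proluciferin substrate for 10 min at room temperature before the reaction was started with NADPH regeneration solution. After 1 h, detection reagent was added and light output, proportional to CYP activity, was recorded.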

Test [13] addresses Voltage-gated inwardly rectifying potassium channel KCNH2 (Homo sapiens) (UniProt Q12809). As to the kind of experiment: Human Ether-a-go-go-Related Gene (hERG) channel small molecule antagonists: fluorescence cell-based qHTS assay (AID 1671200). In a few lines:
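Cell line hERG-U2OS; dye FluxOR II, 1 h RT dark; Tl+ stimulus; ex 480/em 540 nm, read each second for 2 min.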
On the technique in general: The hERG channel carries a current that helps repolarise heart muscle cells.

Test [14] concerns the target Nuclear receptor subfamily 1 group I member 2 (Rattus norvegicus) (UniProt Q9R1A7). The experiment in a line: Rat pregnane X receptor (rPXR) activation by small molecules, qHTS assay (AID 1346983). Further: on the % scale 0 is the no-effect control and ±100 the full control effect; nearly all actives have a fitted effect of over 20% in size. Particulars: rPXR luciferase reporter cells, One-Glo luminescence, 24 h; max activation: hits give high values. In a few lines:
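Cell-based rPXR activation assay: rPXR cells, 2,000 per well, rested 5hr at 37 C, then exposed to compounds in DMSO for 24 hr at 37 C. Luciferase activity read by One-Glo luminescence after 30 min at room temperature.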

Chain of Nuclear receptor subfamily 1 group I member 2 (Homo sapiens) (O75469 whole entry, looked up): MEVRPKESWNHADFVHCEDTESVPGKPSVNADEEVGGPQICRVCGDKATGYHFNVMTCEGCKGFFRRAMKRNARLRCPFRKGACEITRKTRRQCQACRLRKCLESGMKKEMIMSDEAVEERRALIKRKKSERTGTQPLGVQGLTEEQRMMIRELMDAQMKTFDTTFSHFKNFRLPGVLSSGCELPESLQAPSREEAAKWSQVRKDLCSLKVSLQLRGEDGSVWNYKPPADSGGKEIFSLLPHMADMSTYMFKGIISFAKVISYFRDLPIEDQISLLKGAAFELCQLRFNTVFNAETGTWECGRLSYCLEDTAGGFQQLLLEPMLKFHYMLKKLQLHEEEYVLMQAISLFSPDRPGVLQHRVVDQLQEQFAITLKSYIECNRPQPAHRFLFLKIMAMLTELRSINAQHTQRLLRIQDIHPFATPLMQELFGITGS
Chain of Cytochrome P450 1A2 (Homo sapiens) (P05177 whole entry, looked up): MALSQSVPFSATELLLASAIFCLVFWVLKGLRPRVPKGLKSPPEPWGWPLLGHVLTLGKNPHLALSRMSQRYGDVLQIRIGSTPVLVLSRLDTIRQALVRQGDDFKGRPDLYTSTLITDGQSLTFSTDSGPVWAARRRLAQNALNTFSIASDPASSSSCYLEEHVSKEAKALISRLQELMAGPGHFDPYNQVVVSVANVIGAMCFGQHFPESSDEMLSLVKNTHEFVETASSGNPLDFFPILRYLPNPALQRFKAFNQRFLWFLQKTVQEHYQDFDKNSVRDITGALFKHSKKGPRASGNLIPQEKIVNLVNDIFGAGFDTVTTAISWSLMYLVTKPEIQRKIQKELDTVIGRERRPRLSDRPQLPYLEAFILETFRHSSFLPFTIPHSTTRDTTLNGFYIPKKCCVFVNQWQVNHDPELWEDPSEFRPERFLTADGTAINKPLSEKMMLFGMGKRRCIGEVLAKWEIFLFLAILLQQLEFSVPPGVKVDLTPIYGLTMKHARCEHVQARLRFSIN
Chain of Voltage-gated inwardly rectifying potassium channel KCNH2 (Homo sapiens) (Q12809 whole entry, looked up): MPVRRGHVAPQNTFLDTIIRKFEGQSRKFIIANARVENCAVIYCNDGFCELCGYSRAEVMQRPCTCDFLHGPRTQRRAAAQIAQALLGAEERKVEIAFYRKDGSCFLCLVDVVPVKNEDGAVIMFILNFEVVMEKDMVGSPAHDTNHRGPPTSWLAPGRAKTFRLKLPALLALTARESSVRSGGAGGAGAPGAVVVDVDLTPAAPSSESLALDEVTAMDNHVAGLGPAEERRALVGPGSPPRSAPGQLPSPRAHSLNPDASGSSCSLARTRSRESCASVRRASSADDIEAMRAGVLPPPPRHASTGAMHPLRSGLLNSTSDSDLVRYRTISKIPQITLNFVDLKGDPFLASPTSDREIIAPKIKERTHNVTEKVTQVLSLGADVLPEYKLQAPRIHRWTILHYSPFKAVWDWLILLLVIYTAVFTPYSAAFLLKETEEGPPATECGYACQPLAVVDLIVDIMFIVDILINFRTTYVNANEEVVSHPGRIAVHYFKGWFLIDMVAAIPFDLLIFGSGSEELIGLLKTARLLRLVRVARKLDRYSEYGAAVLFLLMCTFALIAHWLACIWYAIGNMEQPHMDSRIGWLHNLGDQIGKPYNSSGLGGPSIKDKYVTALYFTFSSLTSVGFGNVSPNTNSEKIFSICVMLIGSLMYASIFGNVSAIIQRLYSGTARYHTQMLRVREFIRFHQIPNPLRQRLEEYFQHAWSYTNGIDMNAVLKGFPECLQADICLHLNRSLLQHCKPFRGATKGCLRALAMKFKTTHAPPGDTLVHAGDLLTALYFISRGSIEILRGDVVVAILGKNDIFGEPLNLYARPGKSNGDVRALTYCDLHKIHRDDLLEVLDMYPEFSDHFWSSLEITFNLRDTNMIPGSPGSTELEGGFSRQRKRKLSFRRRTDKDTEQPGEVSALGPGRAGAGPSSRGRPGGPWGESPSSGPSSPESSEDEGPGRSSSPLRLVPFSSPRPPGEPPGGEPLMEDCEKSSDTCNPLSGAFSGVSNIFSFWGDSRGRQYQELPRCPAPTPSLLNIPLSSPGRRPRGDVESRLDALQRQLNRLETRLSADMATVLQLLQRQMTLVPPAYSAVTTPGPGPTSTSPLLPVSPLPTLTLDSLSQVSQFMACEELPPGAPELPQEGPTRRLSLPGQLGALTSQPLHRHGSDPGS
Chain of Cytochrome P450 2C9 (Homo sapiens) (P11712 whole entry, looked up): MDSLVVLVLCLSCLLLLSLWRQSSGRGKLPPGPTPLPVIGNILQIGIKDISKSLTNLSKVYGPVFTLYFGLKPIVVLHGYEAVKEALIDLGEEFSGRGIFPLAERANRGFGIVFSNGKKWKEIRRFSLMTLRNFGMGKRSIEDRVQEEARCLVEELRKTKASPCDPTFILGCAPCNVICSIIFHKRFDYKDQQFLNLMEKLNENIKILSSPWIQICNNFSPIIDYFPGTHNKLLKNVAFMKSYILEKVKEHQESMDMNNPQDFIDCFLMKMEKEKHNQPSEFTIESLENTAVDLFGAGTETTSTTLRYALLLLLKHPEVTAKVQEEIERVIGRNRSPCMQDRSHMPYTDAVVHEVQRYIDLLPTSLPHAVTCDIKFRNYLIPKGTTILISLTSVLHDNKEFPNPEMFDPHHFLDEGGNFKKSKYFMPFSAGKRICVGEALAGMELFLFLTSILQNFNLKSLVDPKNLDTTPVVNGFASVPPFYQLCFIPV
Chain of Cytochrome P450 3A4 (Homo sapiens) (P08684 whole entry, looked up): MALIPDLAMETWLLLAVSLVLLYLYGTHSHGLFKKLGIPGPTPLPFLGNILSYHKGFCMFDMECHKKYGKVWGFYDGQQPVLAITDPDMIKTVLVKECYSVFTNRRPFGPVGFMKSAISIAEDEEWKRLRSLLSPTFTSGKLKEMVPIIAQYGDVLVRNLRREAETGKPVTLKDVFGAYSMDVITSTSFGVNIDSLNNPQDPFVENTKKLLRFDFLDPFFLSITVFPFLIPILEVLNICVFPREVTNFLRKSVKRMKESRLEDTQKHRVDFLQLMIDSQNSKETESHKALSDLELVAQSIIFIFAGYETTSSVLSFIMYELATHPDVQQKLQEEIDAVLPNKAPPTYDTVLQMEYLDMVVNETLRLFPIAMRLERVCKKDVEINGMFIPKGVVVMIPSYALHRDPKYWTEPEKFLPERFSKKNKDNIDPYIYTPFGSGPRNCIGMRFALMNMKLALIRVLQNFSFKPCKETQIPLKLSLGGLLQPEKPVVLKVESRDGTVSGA
Chain of Cytochrome P450 2D6 (Homo sapiens) (P10635 whole entry, looked up): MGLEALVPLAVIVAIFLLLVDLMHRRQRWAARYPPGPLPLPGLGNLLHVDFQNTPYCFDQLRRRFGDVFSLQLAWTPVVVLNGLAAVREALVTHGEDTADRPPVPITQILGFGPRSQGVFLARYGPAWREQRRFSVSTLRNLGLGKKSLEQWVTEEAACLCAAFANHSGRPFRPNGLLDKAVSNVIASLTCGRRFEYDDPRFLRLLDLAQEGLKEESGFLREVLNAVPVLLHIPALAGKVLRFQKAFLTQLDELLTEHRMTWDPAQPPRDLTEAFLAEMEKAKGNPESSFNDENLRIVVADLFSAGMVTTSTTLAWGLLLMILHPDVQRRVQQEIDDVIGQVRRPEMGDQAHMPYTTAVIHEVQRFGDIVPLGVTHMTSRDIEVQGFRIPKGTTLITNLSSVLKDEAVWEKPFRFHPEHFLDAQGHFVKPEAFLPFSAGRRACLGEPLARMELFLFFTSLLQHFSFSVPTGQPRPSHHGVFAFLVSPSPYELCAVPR
Chain of Acetylcholinesterase (Homo sapiens) (P22303 whole entry, looked up): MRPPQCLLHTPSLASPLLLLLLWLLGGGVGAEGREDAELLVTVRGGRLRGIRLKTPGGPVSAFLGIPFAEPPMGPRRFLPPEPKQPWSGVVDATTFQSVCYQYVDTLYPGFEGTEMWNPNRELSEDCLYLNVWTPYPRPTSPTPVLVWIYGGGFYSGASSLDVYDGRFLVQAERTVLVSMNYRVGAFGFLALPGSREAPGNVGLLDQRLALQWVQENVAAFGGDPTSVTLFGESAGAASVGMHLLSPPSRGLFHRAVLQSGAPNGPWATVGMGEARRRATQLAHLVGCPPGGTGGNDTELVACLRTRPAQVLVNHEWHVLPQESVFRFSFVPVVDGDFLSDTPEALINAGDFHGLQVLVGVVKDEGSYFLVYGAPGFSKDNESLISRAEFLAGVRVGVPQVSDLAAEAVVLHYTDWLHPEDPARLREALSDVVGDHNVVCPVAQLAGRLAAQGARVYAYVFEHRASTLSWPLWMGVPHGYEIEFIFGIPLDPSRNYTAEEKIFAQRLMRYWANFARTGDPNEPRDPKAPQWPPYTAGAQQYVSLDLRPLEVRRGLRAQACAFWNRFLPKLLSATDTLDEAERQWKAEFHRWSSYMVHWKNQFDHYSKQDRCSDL
Chain of Cytochrome P450 2C19 (Homo sapiens) (P33261 whole entry, looked up): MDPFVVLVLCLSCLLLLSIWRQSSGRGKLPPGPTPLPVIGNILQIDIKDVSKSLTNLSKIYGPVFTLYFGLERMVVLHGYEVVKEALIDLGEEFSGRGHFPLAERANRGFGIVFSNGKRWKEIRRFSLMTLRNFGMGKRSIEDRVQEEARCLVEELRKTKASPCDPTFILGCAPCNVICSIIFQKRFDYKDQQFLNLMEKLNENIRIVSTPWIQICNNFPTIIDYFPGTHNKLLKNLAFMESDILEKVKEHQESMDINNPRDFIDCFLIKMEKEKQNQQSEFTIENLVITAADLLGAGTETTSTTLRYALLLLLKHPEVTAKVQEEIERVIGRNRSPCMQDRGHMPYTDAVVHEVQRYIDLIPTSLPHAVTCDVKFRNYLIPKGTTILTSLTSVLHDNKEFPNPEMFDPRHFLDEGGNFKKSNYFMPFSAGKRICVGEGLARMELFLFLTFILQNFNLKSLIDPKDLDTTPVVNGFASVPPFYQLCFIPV

As for `Cc1cc(C)cc(OP(=O)(Oc2cc(C)cc(C)c2)Oc2cc(C)cc(C)c2)c1`, the Potency result in test [1], in [2], in [4], in test [5], in test [6] and in test [7] was “inactive” each time. The Potency entry in [8] is “inactive”. Also, the Potency is 8.77 µM (active) in [3], 9.08 µM (active) in [9], 5.73 µM (active) in test [10] and 2.03 µM (active) in test [11].

For `CC1(C)CC/C(=C/c2ccc(Cl)cc2)C1(O)Cn1cncn1` (stereo not given), the Potency result in test [1], in [2], in test [4], in test [5], in test [6] and in [13] was “inactive” each time. For the same compound, the Potency was 12.1 µM (active) in test [3]; 12.6 µM (active) in test [8]; 0.223 µM (active) in test [9]; 1.12 µM (active) in test [10]; 35.4 µM (active) in test [12].

Regarding `SCc1ccco1`, the Potency entry in [1], in test [2], in [3], in test [4], in [5] and in test [6] was “inactive” in each case. Moreover, the Potency result in test [7] and in test [13] was “inactive” throughout. The Potency in test [9] is 39.9 µM (active); in test [10], 35.6 µM (active); in [12] it was 35.6 µM (active).

On to `CC(C)[C@H](C(=O)O[C@H](C#N)c1cccc(Oc2ccccc2)c1)c1ccc(Cl)cc1`, for which the Potency result in test [1], in [2], in test [4], in test [5], in test [6] and in test [7] was “inactive” each time. Further, the Potency result in test [8], in [13] and in [11] was “inactive” throughout. In addition, the results for the Potency in test [3], in [9] and in test [10] were 4.32 µM (active), 7.96 µM (active) and 5.63 µM (active), respectively.

On to `[Cd+2].[Cl-].[Cl-]`, for which the Potency result in test [1] and in test [13] was “inactive” throughout. In addition, the Potency in test [2] was 54.9 µM (active) and 30.6 µM (active).

`O=CC(Br)(Br)Br`: the Potency result in [1], in test [4], in test [5], in test [7], in test [8] and in test [13] was “inactive” each time. Also, in test [11], the Potency entry was “inactive”. Also, the Potency in test [2] is 54.3 µM (active); in test [10], 14.1 µM (active).

As to `CCOP(=O)(NC(C)C)Oc1ccc(SC)c(C)c1` (stereo not given), the Potency entry in test [1] and in [13] was “inactive” throughout. The Potency was 7.7 µM (active) in test [3]; 58.6 µM (active) in test [4]; 84.4 µM (active) in [5]; 15.9 µM (active) in test [6]; 71 µM (active) in test [7]; 5.02 µM (active) in test [8]. The Potency was 1.59 µM (active) in test [9], 11.9 µM (active) in [10] and 2.75 µM (active) in [12].

`O=c1[nH]c2ccccc2n1CCCN1CCC(n2c(=O)[nH]c3cc(Cl)ccc32)CC1`: the Potency entry in [1] is “inactive”. Besides, the max activation in test [14] is -1.24%.

As to `Nc1ccc([N+](=O)[O-])cc1Cl`, the Potency result in test [1], in [3], in test [4], in [5], in test [9] and in [10] was “inactive” throughout. Further, the Potency result in test [13] and in test [11] was “inactive” in each case. Also, the Potency in [12] was 25.2 µM (active).

As for `CC(C)(C)c1ccc(CSc2cnn(C(C)(C)C)c(=O)c2Cl)cc1`, the Potency entry in test [1], in test [3], in test [4], in [5], in test [6] and in [11] was “inactive” each time. Moreover, the Potency in test [9] was 7.96 µM (active); in test [10], 6.33 µM (active).

Regarding `COP(=O)(OC)SCn1c(=O)oc2cc(Cl)cnc21`, the Potency result in [1] is “inactive”. Moreover, the Potency is 3.56 µM (active) in [4]; 7.1 µM (active) in test [5]; 0.252 µM (active) in test [6]; 71 µM (active) in [7]; 39.9 µM (active) in test [8]; 25.2 µM (active) in test [9]. In addition, the Potency in [10] was 31.7 µM (active).
